From PubChem BioAssay
TSG101-PTAP inh: qHTS Assay for Iinhibitors of HIV-1 Budding by Blocking the Interaction of PTAP/TSG101. Tumor susceptibility gene 101 protein (Homo sapiens), Q99816. Fluorescence polarization, FITC-PTAP peptide / Tsg101 binding. Potency, µM (doses to about 115 µM), without a hit: at the highest dose activity change, negative = inhibition, usual class: inhibitors. 340,000 tested, under 10 active; active means well fitted inhibition curve with a large enough effect in the main read-out, with a control signal flat, not every such curve was filed as active; inconclusive means small, poorly fitted or top-dose-only effect, or effect the other way, or a change in a side signal; inactive means no such curve, though single readings can be large or run the other way; further: potency means the concentration at half of the fitted maximal effect; % of control where 0% means no effect
Target sequence (Q99816 whole entry, looked up): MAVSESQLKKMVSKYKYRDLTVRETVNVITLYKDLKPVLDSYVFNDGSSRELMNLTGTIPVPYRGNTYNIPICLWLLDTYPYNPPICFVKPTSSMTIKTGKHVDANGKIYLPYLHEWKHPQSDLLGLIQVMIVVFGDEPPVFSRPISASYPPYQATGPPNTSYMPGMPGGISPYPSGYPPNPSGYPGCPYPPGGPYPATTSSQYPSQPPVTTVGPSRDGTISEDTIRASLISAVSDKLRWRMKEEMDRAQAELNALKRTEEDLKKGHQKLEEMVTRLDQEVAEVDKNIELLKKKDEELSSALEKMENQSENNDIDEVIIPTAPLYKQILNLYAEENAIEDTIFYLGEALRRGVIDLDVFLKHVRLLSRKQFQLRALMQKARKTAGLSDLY
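Fluorescence polarization binding of Tsg101 binding domain (10 uM final) to FITC-labeled PTAP peptide (50 nM final) in HEPES pH 7.5 buffer with NaCl, Tween 20, EDTA, TCEP. Compounds added before peptide; binding 20 min at RT.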
KCNH2 3.1 block: qHTS for Inhibitors of KCHN2 3.1: Mutant qHTS | Potassium voltage-gated channel subfamily H member 2, brain isoform KCNH2 3.1 (human) | 340,000 compounds, 0.95% hits | AID 720553, 2013 | U2OS KCNH2 3.1, thallium flux FluxOr; stronger effect = lower value | activity change, % (tested at about 1.8 µM);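 active means maximum activity change below -70%; inconclusive means maximum activity change from -70% to -50%; inactive means maximum activity change above -50%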;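 further: thallium influx rate constant from kinetic fluorescence after stimulation buffer; on the % scale 0 is the no-effect control and ±100 the full control effect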
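Measured as rate of thallium-driven FluxOr signal in transduced U2OS cells carrying the 3.1 channel, read kinetically for 2 min upon stimulation; values are rate constants scaled to DMSO control wells.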
GRP78 ERSR act: qHTS for Inducers of the Endoplasmic Reticulum Stress Response (ERSR) in Human Glioma: qHTS; U87-MG GRP78 promoter luciferase reporter, 16 h; Potency, µM, for inactives: at the highest dose activation, actives largely listed as activators; 420,000 compounds, 0.02% hits; active means well fitted activation curve with a large enough effect; inconclusive means small, poorly fitted or top-dose-only effect; inactive means no such curve, though single readings can be large or run the other way; further: potency means the concentration at half of the fitted maximal effect; series mostly up to about 76 µM; % of control where 0% means no effect; nearly all actives have a fitted effect of over 35% in size
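ERSR induction read as luciferase luminescence (Bright-Glo, 10 min at room temperature) in stably transfected human U87-MG glioma cells exposed to compounds for 16 h, using GRP78 as sensor.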
hERG WT inh: qHTS for Inhibitors of KCHN2 3.1: Wildtype qHTS; U2OS, BacMam KCNH2, thallium flux FluxOr; stronger effect = lower value; activity change, % at 1.84 µM; 340,000 compounds, 0.37% hits; AID 720551, 2013;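 active means maximum activity change below -70%; inconclusive means maximum activity change between -70% and -50%; inactive means maximum activity change above -50%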; further: on the % scale 0 is the no-effect control and ±100 the full control effect
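U2OS cells were transduced with wild-type KCNH2 virus (2.03 x 10^8 / mL) for 4 h at room temperature, then cultured overnight at 37 C. Thallium flux was read with FluxOr dye. Rate constants were normalized to DMSO controls.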
TRPML1 inh: qHTS for Inhibitors of the Human Mucolipin Transient Receptor Potential 1 (TRPML1); Mucolipin-1 (Homo sapiens), Q9GZU1; TRPML1-inducible cells, Ca2+ dye fluorescence, FDSS; stronger effect = lower value; inhibition of EC80 agonist-evoked calcium signal; activity change, negative = inhibition, % (test concentration not listed); 390,000 compounds, 0.02% hits; AID 624415, 2012; in the data active means activity change below about -50%; inconclusive means between about -30% and that limit;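 further: stimulus is agonist 54-4 at its EC80 concentration; on the % scale 0 is the no-effect control and ±100 the full control effect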
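TRPML1-DL cells, Tet-induced overnight (~16 h, 37 °C) at 1,500 cells/well, were loaded with Ca8 no-wash dye plus quencher for 45-90 min at room temperature. Compounds were pinned during FDSS kinetic reading; agonist 54-4 at EC80 (4 uM final) then added.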
TRPML1 ag: qHTS for Agonists of the Human Mucolipin Transient Receptor Potential 1 (TRPML1). activation, % (test concentration not listed). Mucolipin-1 (Homo sapiens), Q9GZU1. 410,000 compounds, 0.12% hits. TRPML1-expressing cells, Ca2+ dye fluorescence, FDSS; in the data active means activation above about 50%; inconclusive means mostly about 30% to 49%; further: 0% is about no effect
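Tetracycline-induced TRPML1-DL cells are seeded and incubated overnight before loading with a no-wash Ca2+ dye and quencher. Agonist activity is taken from the 110 s fluorescence read following compound pin-transfer on an FDSS, before EC80 54-4 challenge.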
Starred values were filed as active, the others as inactive; ? = inconclusive; / = no result given. An excerpt weighted towards active compounds, which were near 1% of everything screened.

SMILES	TSG101-PTAP inh	KCNH2 3.1 block	GRP78 ERSR act	hERG WT inh	TRPML1 inh	TRPML1 ag
ClC[C@H]1CO1 (tested in a mixture with another compound)	/	/	-2.8%	/	/	/
COc1ccccc1N1C(=O)NC(=O)C2(Cc3cc(C)ccc3N(C)C2)C1=O (stereo not drawn)	-6.0%	0.1	-2.7%	-124.2*	-3.5	-0.7
CC[C@@H](O)C(C[C@@H](C)N(C)C)(c1ccccc1)c1ccccc1	/	/	-2.1%	/	/	/
Cc1cc2c(C(F)(F)F)cc(=O)oc2c2c1NCCC2	?	3.5	-2.2%	-9.7	-1.6	?
CCSC1=NN1c1cc(C)nc(N)n1	-3.8%	-94.5*	0.9%	0.3	21.6	0.5
O=c1[nH]c(=O)n(Cc2ccc(F)cc2)c(O)c1C=NCCCn1ccnc1	0.0%	3.3	-1.4%	32.5	-2.2	0.1
CCCCNC(C)(C)[P+](=O)O	/	/	-4.8%	/	/	/
Cc1cc(Cl)ccc1C(=O)C1CCCN(C2CCSCC2)C1 (stereo not drawn)	0.7%	-87.0*	-3.5%	-34.0	-9.3	-0.5
O=C(c1ccc(C(F)(F)F)cc1)C1CCCN(C2CCSCC2)C1 (stereo not drawn)	-4.2%	-35.7	-3.4%	-37.9	5.7	0.8
CCOC(=O)C1(CCOc2ccccc2)CCN(Cc2ccc(C)s2)CC1	-0.4%	-84.0*	-1.3%	-94.4*	-0.1	1.2
CN[C@H](C)Cc1ccccc1	/	/	-2.4%	/	/	/
Clc1ccc2c(c1)C(c1ccccc1Cl)=NCc1nnc(N3CCN(CCSc4ccccc4)CC3)n1-2	-14.4%	-11.6	1.2%	-153.2*	45.7	-0.7
C=CCNC(=S)N1Cc2ccccc2-n2nncc2C1	/	16.7	-1.0%	-119.9*	37.5	-0.1
Fc1ccc(C(OCCN2CCCC2)c2ccc(Br)cc2)cc1 (stereo not drawn)	-2.9%	-72.3*	-0.7%	?	34.4	3.2
CN1CCN(CC(=O)Nc2ccc([N+](=O)[O-])cc2C(=O)c2ccccc2)CC1	-4.3%	-110.3*	-4.3%	-102.8*	-7.4	0.3
O=[N+]([O-])c1ccc(NCc2ccc(Cl)cc2)c2ccncc12	-2.5%	10.7	-3.5%	-2.1	2.5	0.0
C=C/C=C/CC1=C(C)[C@@H](OC(=O)[C@@H]2[C@@H](/C=C(\C)C(=O)OC)C2(C)C)CC1=O (tested in a mixture with another compound)	/	/	-4.6%	/	/	/
CCCCCSc1cc(O)c(C(CNC)C(C)C)cc1OC (stereo not drawn)	-3.1%	-1.9	-3.7%	2.9	1.2	1.3
COc1ccc(OCC(=O)N2CCCC(N3CCN(c4ccccc4C)CC3)C2)cc1 (stereo not drawn)	-1.0%	-74.3*	-2.1%	16.0	2.9	1.9
O=[N+]([O-])c1ccc(N2CCCCC2)c2ncccc12	-1.0%	-0.1	0.0%	-1.9	32.5	0.0
Fc1ccc(C(OCCN2CCN(CCCc3ccccc3)CC2)c2ccc(F)cc2)cc1	1.3%	/	-7.9%	/	/	/
COC(=O)C1=C(c2ccc(Cl)c(C(F)(F)F)c2)C[C@@H]2CC[C@H]1N2C(=O)NCc1cc(C)oc1C(F)(F)F	-4.9%	-89.1*	-3.1%	-11.0	41.7	1.1
O=[N+]([O-])c1ccc(NCc2ccccc2)c2nonc12	?	-42.7	-3.5%	?	-16.9	77.5*
Cc1ccsc1C(=O)C1CCCN(Cc2ccccc2O)C1 (stereo not drawn)	-1.1%	-0.6	-2.8%	28.3	-3.5	2.2
C[C@]12CC[C@@H]3c4ccc(OC(=O)N(CCCl)CCCl)cc4CC[C@H]3[C@@H]1CC[C@@H]2OP(=O)(O)O	/	/	-1.5%	/	/	/
SMILES	TSG101-PTAP inh	KCNH2 3.1 block	GRP78 ERSR act	hERG WT inh	TRPML1 inh	TRPML1 ag
CCOc1ccc(-c2c(C)n(-c3ccc(OCC)cc3)c3[n+]2CCCCC3)cc1	1.1%	-111.6*	0.1%	-7.7	6.7	-0.8
Clc1ccc2c(c1)C(c1ccccc1Cl)=NCc1nnc(N3CCN(CCOc4ccccc4)CC3)n1-2	-2.0%	?	-3.7%	?	-9.5	-0.3
CC(C)c1cc2c(c(O)c1O)[C@@]1(C(=O)O)CCCC(C)(C)[C@@H]1CC2	/	/	12.4%	/	/	/
O=P(Oc1ccccc1)(Oc1ccccc1)C(Nc1ccccc1)c1ccccc1 (stereo not drawn)	0.1%	-70.1*	-1.0%	2.8	20.8	0.6
O=c1[nH]c(=S)n(Cc2ccc(F)cc2)c(O)c1C=NCCCn1ccnc1	-0.5%	-84.2*	-3.7%	-37.0	4.7	-0.4
O=[N+]([O-])c1ccc(N2CCCCCC2)c2nonc12	?	?	1.2%	-24.9	-21.4	110.2*
CSc1ccc(CN2CCN(c3ccccc3C)CC2)cc1	2.5%	-114.3*	-1.4%	-129.2*	24.5	1.9
Oc1cc[c]([Hg][Cl])cc1	/	/	-11.7%	/	/	/
Ic1ccccc1CN[C@@H]1C2CCN(CC2)[C@@H]1C(c1ccccc1)c1ccccc1	-2.3%	-74.9*	-3.0%	5.0	63.2	1.9
COc1ccc2c3c1OC1C(O)C=CC4[C@@H](C2)NCC[C@]314 (stereo partly drawn)	/	/	0.2%	/	/	/
COc1cc(-c2ccc(-[n+]3nc(-c4ccccc4)nn3-c3ccc([N+](=O)[O-])cc3)c(OC)c2)ccc1-[n+]1nc(-c2ccccc2)nn1-c1ccc([N+](=O)[O-])cc1	/	/	-12.0%	/	/	/
Cc1ccc(OCCSC2=NN2c2cc(C)nc(N)n2)cc1	-3.5%	-3.4	-4.1%	0.4	-9.1	1.8
CS(=O)(=O)c1ccc(C2=C(CNC(=O)c3cccs3)[C@H]3CC[C@@H](C2)N3Cc2ccco2)cc1	/	-93.8*	-2.1%	-41.4	/	/
